# Laboratory results from PubChem BioAssay AID2502 (National Center for Advancing Translational Sciences (NCATS), 2010).
# Where “and” joins values, the source holds several entries; their conditions need not be identical. Identical values can stand only once. Inconclusive results are not listed. Unmarked numbers belong to inactive results. Calls follow the shape of the dose curve; as a rule, active = well fitted curve in the direction sought with a large enough effect; inconclusive = small, poorly fitted or top-dose-only effect, or another doubt; inactive = no such curve, though single readings can be large or run the other way.
# Experiment: Confirmatory Assay for Inhibitors of Human Galactokinase (GALK): Phenol-HRP redox assay counterscreen for probe SAR
# Conditions: Phenol red-HRP H2O2 redox cycling, absorbance 600 nm
# Excerpt: NIH Molecular Libraries Probe Production Centers Network [MLPCN] NIH Chemical Genomics Center [NCGC] MLPCN Grant: R03 MH085689-01 Assay Submitter (PI): Kent Lai (University of Utah School of Medicine, 50 N Mario Capecchi Drive, Salt Lake City, UT 84132) NCGC Assay Overview: One mM dithiothreitol (DTT) was used as a reducing agent to maintain the galactokinase (GALK) enzyme in its active form in the GALK qHTS screen (AID: 1868). However, it has been shown that in the presence of DTT a number of compounds also undergo redox recyling, generating a significant amount of H2O2 that can oxidize crucial cysteine residues in the enzyme, leading to and a false-positive result. To evaluate and flag redox recycling compounds for compounds re-acquired from the qHTS screen, an endpoint colorimetric assay developed by Johnston et al. was adopted and optimized for a 1536-well plate format. In brief, the assay detects the presence of H2O2 by following the change in absorbance at 600 nm due to oxidation of phenol red (Sigma, cat# 114537) catalyzed by horseradish peroxidase (HRP; Invitrogen). A stop reagent, 1N NaOH was added prior to reading the absorbance. DMSO and different concentrations of hydrogen peroxide (Sigma, cat# 216763) in the GALK buffer were used as negative and positive controls respectively.
# NCGC Assay Protocol Summary: Two uL/well of GALK buffer (20mM HEPES pH8.0, 5 mM MgCl2, 60 mM NaCl, 1 mM DTT, 0.01% BSA final concentration) was dispensed into a 1536-well assay plates (Greiner, black clear bottom plates) with Aurora Discovery BioRAPTR Flying Reagent Dispenser (FRD; Beckton-Dickenson). Compound and control solutions (23 nL each) were transferred to the assay plate in their respective wells using Kalypsys pin tool equipped with a 1536-pin tool head and incubated at room temperature for 30 min. Presence of H2O2 produced by redox cycling compounds was detected by adding 2 uL/well phenol red - HRP detection reagent ([…] phenol red in 1x Hanks Balanced Salt Solution, 25 U/mL HRP final concentrations). After 15 min of room temperature incubation, the reaction was stopped by adding 2 uL/well 1N NaOH and incubated for an additional 1 hr at room temperature. The absorbance at 600 nm was measured using the ViewLux plate reader (Perkin Elmer, Waltham, MA) with 6000 light energy, 2 sec exposure, and 2x binning instrument settings.
row,Structure (SMILES),max response
1,CC1(C)CC(=O)C2=C(C1)NC(Nc1nc3ccccc3o1)=NC2c1ccccc1Cl (stereo unspecified),-4.5%
2,O=C1CCCC2=C1C1(CCCC1)N=C(Nc1nc3ccccc3o1)N2,-5.8% and 7.13%
3,O=C1CCCC2=C1C1(CCCC1)N=C(Nc1nc3cc(-c4ccccc4)ccc3o1)N2,-17.5%
4,O=C1CCCC2=C1C1(CCSCC1)N=C(Nc1nc3ccccc3o1)N2,3.32%
5,CC1(C)CC(=O)C2=C(C1)NC(Nc1nc3ccccc3o1)=NC2c1ccccc1 (stereo unspecified),4.41%
6,CCC1CCC2(C1)N=C(Nc1nc3ccccc3o1)NC1=C2C(=O)CCC1 (stereo unspecified),9.72% [middle of 5 runs]
7,CC1(C)CC(=O)C2=C(C1)NC(Nc1nc3ccccc3o1)=NC21CCCC1,-0.364%
8,O=C1CCCC2=C1[C@@]1(CCC(c3ccccc3)C1)N=C(Nc1nc3ccccc3o1)N2 (stereo partly specified),-22.7%
9,Cc1ccc(C2N=C(Nc3nc4ccccc4o3)NC3=C2C(=O)CC(C)(C)C3)cc1 (stereo unspecified),0.33%
10,O=C1CCC2=C1C(c1ccccc1Cl)N=C(Nc1nc3ccccc3o1)N2 (stereo unspecified),4.53%
11,O=C1CCCC2=C1C1(CCS(=O)(=O)C1)N=C(Nc1nc3ccccc3o1)N2 (stereo unspecified),7.09%
12,CC1CCC2(C1)N=C(Nc1nc3ccccc3o1)NC1=C2C(=O)CCC1 (stereo unspecified),2.86%
13,O=C1CCCC2=C1C1(CCOCC1)N=C(Nc1nc3ccccc3o1)N2,-7.41%
14,CC1(C)N=C(Nc2nc3ccccc3o2)NC2=C1C(=O)CCC2,-7.6%
15,Cn1c(NC2=NC3(CCCC3)C3=C(CCCC3=O)N2)nc2ccccc21,-10.7%
16,O=C1CCCC2=C1C1(CCC1)N=C(Nc1nc3ccccc3o1)N2,-2.94%
17,COc1ccccc1C1N=C(Nc2nc3ccccc3o2)NC2=C1C(=O)CC(C)(C)C2 (stereo unspecified),-7.36%
18,O=C1CC(c2ccccc2)CC2=C1C1(CCCCC1)N=C(Nc1nc3ccccc3o1)N2 (stereo unspecified),-19.3%

row,Structure (SMILES),max response
1,Cc1ccc2nc(NC3=NC4(CCCC4)C4=C(CCCC4=O)N3)oc2c1,-9.86%
2,COc1ccc(C2N=C(Nc3nc4ccccc4o3)NC3=C2C(=O)CC(C)(C)C3)cc1 (stereo unspecified),-4.13%
3,COc1cccc(C2N=C(Nc3nc4ccccc4o3)NC3=C2C(=O)CC(C)(C)C3)c1 (stereo unspecified),-7.9%
4,Cc1nc(Nc2nc3ccccc3o2)nc2c1C(=O)CC(C)(C)C2,-9.62%
5,O=C1CCCC2=C1C1(CCCC1)N=C(Nc1nc3cc4ccccc4cc3o1)N2,-24.7%
6,CC1(C)CC(=O)C2=C(C1)NC(Nc1nc3ccccc3o1)=NC2c1cccnc1 (stereo unspecified),-12.6%
7,Cc1ccc2oc(NC3=NC4(CCCC4)C4=C(CCCC4=O)N3)nc2c1,-13.5%
8,O=C1CCCC2=C1C1(CCCOC1)N=C(Nc1nc3ccccc3o1)N2 (stereo unspecified),1.73%
9,CC1(C)CC(=O)C2=C(C1)NC(Nc1nc3ccccc3o1)=NC2c1cccc(Cl)c1 (stereo unspecified),-8.98%
10,O=C1CCCC2=C1C1(CCCC1)N=C(Nc1nc3ccccc3n1Cc1ccccc1)N2,-7.8%
11,O=C1CCCC2=C1C1(CCCC1)N=C(Nc1nc3cc(Cl)ccc3o1)N2,-6.87%
12,O=C1CCCC2=C1C1(CCSC1)N=C(Nc1nc3ccccc3o1)N2 (stereo unspecified),9.11%
13,O=C1CCC2=C1C1(CCCC1)N=C(Nc1nc3ccccc3o1)N2,-0.733%
14,O=C1CCCC2=C1C1(CCCC1)N=C(Nc1nc3cc(Br)ccc3o1)N2,-13.4%
15,O=C1CC(c2ccccc2)CC2=C1C1(CCCC1)N=C(Nc1nc3ccccc3o1)N2 (stereo unspecified),-23.7%
16,O=C1CCCC2=C1C(c1ccccc1Cl)N=C(Nc1nc3ccccc3o1)N2 (stereo unspecified),1.07%
17,O=C1CCCC2=C1C1(CCCCC1)N=C(Nc1nc3ccccc3o1)N2,-4.16%
18,O=C1CCCC2=C1C(c1ccc(Cl)cc1)N=C(Nc1nc3ccccc3o1)N2 (stereo unspecified),2.22%
